Among the data in the supplement of paper PMC7156485 are cell number and H1.0 immunofluorescence intensity values, retold here.

Conditions in all cases: concentration: 10 µM; 24 h
In assay [1] the test system is HCC1569. The experiment in a line: cell number relative to DMSO (% of DMSO); higher = more cells (less growth inhibition / toxicity). The method in brief:
(§1)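 For HCC1569 and TDF cells, compounds at 10 µM were applied for 24 h at 37 °C in triplicate in 384-well plates. Cells were fixed in 3.7% formaldehyde, stained for H1.0 and with DAPI, and imaged at ×10 over six fields per well. The endpoint, H1.0 nuclear intensity or cell number, is shown as percent of the plate control using the median of replicates. Positional effects were smoothed for HCC1569 only.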

For assay [2], the system named is TDF. Described as above. Summed up:
as §1

For assay [3], the system named is TDF. The assay is described as follows: H1.0 immunofluorescence intensity relative to DMSO (% of DMSO); higher = stronger H1.0 induction, active = 120 or more. The method in brief:
as §1

In assay [4] the test system is HCC1569. The experiment in a line: H1.0 immunofluorescence intensity relative to DMSO (% of DMSO); higher = stronger H1.0 induction, active = 140 or more. The method in brief: as §1

± gives the standard deviation of the averaged measurements.
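Wherever H1.0 immunofluorescence intensity relative to DMSO is given: TDF is a line of transformed human dermal fibroblasts of mesenchymal origin.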
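Wherever cell number relative to DMSO is given: TDF denotes transformed human dermal fibroblasts of mesenchymal origin.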

For `CCOP(=O)(OCC)C(=Cc1cc(C(C)(C)C)c(O)c(C(C)(C)C)c1)P(=O)(OCC)OCC`, the cell number with HCC1569 [1] was found to be 90.7; with TDF [2] it was 101. In addition, the values for the H1.0 immunofluorescence intensity with TDF [3] and with HCC1569 [4] were 93.9 (inactive) and 124 (inactive), respectively.

Regarding `C#CCCCCCCCCCCCCCCCC(=O)O` [17-Octadecynoic acid], the cell number in the assay on HCC1569 [1] came to 102; in the assay with TDF [2], 99.7. The H1.0 immunofluorescence intensity with TDF [3] was 92.5 (inactive); in the assay on HCC1569 [4] it was 99.4 (inactive).

In the case of `COc1ccc(-c2cc(=S)ss2)cc1` [Anethole trithione], the cell number came to 93.6 in the assay with HCC1569 [1] and 104 in the assay with TDF [2]. Moreover, the H1.0 immunofluorescence intensity in the assay with TDF [3] is 98.2 (inactive); with HCC1569 [4], 103 (inactive).

Consider `COc1ccc(CCN(C)CCCC(C#N)(c2cc(OC)c(OC)c(OC)c2)C(C)C)cc1OC.Cl` (racemic), for which the cell number in the assay on HCC1569 [1] stood at 96.5; with TDF [2], 109. Moreover, the H1.0 immunofluorescence intensity was 89 (inactive) in the assay with TDF [3] and 92.3 (inactive) in the assay on HCC1569 [4].

On to `CCCCCCCCCCCCCCCC(=O)O` [Hexadecanoic acid], for which the values for the cell number in the assay on HCC1569 [1] and with TDF [2] were 97.3 and 92.6, respectively. Besides, the H1.0 immunofluorescence intensity is 104 (inactive) with TDF [3] and 97.9 (inactive) in the assay on HCC1569 [4].

For the molecule `COc1ccccc1OCCNCC(O)COc1cccc2[nH]c3ccccc3c12` (stereo not given) [Carvedilol], the cell number turned out to be 92.6 ± 15 with HCC1569 [1] and 104 ± 4.5 with TDF [2]. The H1.0 immunofluorescence intensity with TDF [3] was 99.3 (inactive); in the assay with HCC1569 [4], 106 (inactive).

As to `CC(C)(C)c1cc(O)ccc1O` [tert-Butylhydroquinone], the cell number in the assay on HCC1569 [1] is 104; in the assay with TDF [2] it was 97.2. Moreover, the values for the H1.0 immunofluorescence intensity in the assay with TDF [3] and in the assay with HCC1569 [4] were 96.4 (inactive) and 89.1 (inactive), respectively.

Consider `NC(Cc1ccc(Cl)cc1)C(=O)O` (racemic), for which the values for the cell number in the assay on HCC1569 [1] and in the assay with TDF [2] were 101 and 106, respectively. Besides, the results for the H1.0 immunofluorescence intensity in the assay on TDF [3] and in the assay on HCC1569 [4] were 88.6 (inactive) and 87.6 (inactive), respectively.

Regarding `Cl.Cl.Fc1ccc(C(c2ccc(F)cc2)N2CCN(CC=Cc3ccccc3)CC2)cc1` [Flunarizine dihydrochloride], the cell number is 101 in the assay with HCC1569 [1] and 110 in the assay on TDF [2]. Further, the H1.0 immunofluorescence intensity was 89.1 (inactive) in the assay on TDF [3] and 97.3 (inactive) in the assay with HCC1569 [4].

As for `CC1(C)SC2C(NC(=O)COc3ccccc3)C(=O)N2C1C(=O)[O-]` (stereo not given) [Pencillin V], the cell number with HCC1569 [1] came to 100; in the assay with TDF [2] it was 101. In addition, the H1.0 immunofluorescence intensity is 87.4 (inactive) in the assay on TDF [3] and 112 (inactive) in the assay on HCC1569 [4].

For `CCCCCC=CCC=CCC=CCCCCC(=O)O` [γ-Linolenic acid (18:3 n-6)], the cell number in the assay on HCC1569 [1] was 99.3; with TDF [2], 96.9. Moreover, the values for the H1.0 immunofluorescence intensity with TDF [3] and in the assay on HCC1569 [4] were 96.6 (inactive) and 98.8 (inactive), respectively.

Take `CS(=O)(=O)O.N=C(N)SCCc1ccc(OCc2ccc([N+](=O)[O-])cc2)cc1`: the cell number stood at 88.6 in the assay with HCC1569 [1] and 78.2 in the assay with TDF [2]. In addition, the H1.0 immunofluorescence intensity in the assay with TDF [3] is 125 (active); in the assay on HCC1569 [4] it was 158 (active).

`O=C1C(=O)c2ccccc2C(O)=C1C1CCC(c2ccc(Cl)cc2)CC1` (stereo not given) [Atovaquone]: the cell number came to 100 in the assay with HCC1569 [1] and 99 in the assay on TDF [2]. The H1.0 immunofluorescence intensity in the assay on TDF [3] was 95 (inactive); in the assay with HCC1569 [4] it was 108 (inactive).

For `CC1(C)CCC=[N+]1[O-]` [5,5-Dimethyl-1-pyrroline-N-oxide], the cell number in the assay with HCC1569 [1] came to 100; with TDF [2], 105. Further, the figures for the H1.0 immunofluorescence intensity with TDF [3] and in the assay with HCC1569 [4] were 94.2 (inactive) and 99.5 (inactive), respectively.

Turning to `CNC(=C[N+](=O)[O-])NCCSCc1ccc(CN(C)C)o1.Cl` [Ranitidine.HCl], the cell number with HCC1569 [1] stood at 110; with TDF [2], 106. Besides, the figures for the H1.0 immunofluorescence intensity in the assay on TDF [3] and in the assay on HCC1569 [4] were 95.3 (inactive) and 103 (inactive), respectively.

`CC[C@H](C)C(=O)O[C@H]1C[C@H](O)C=C2C=C[C@H](C)[C@H](CC[C@@H](O)C[C@@H](O)CC(=O)[O-])[C@H]21.[Na+]`: the cell number in the assay with HCC1569 [1] came out at 101; in the assay on TDF [2], 93.2. The H1.0 immunofluorescence intensity in the assay with TDF [3] was 95.9 (inactive); in the assay on HCC1569 [4], 98.1 (inactive).

As for `COc1cccc2c1C(=O)c1c(O)c3c(c(O)c1C2=O)CC(O)(C(=O)CO)CC3OC1CC(N)C(O)C(C)O1.Cl` (stereo not given) [Doxorubicin.HCl], the cell number was determined as 59.6 ± 3.9 in the assay on HCC1569 [1] and 17.1 ± 3.7 with TDF [2]. For the same molecule, the H1.0 immunofluorescence intensity in the assay with TDF [3] was 132 (active); with HCC1569 [4], 1430 (active).

Consider `COC(=O)Nc1nc2ccc(C(=O)c3ccccc3)cc2[nH]1` [Mebendazol], for which the cell number with HCC1569 [1] amounted to 69.2; in the assay on TDF [2], 11.6. The H1.0 immunofluorescence intensity with TDF [3] was 188 (active); in the assay on HCC1569 [4] it was 127 (inactive).

On to `CC(C)(O)c1ccccc1CCC(SCC1(CC(=O)O)CC1)c1cccc(C=Cc2ccc3ccc(Cl)cc3n2)c1` (stereo not given) [Montelukast], for which the cell number in the assay on HCC1569 [1] and with TDF [2] was 101 throughout. In addition, the values for the H1.0 immunofluorescence intensity with TDF [3] and with HCC1569 [4] were 94.7 (inactive) and 94.9 (inactive), respectively.

Regarding `CCOc1nc(NC(=O)Cc2cc(OC)ccc2OC)cc(N)c1C#N` [JNK Inhibitor VIII], the values for the cell number in the assay with HCC1569 [1] and in the assay on TDF [2] were 97.9 and 104, respectively. Also, the H1.0 immunofluorescence intensity in the assay with TDF [3] is 92.7 (inactive); with HCC1569 [4], 120 (inactive).

Turning to `CC1COc2c(C3(N)CC3)c(F)cc3c(=O)c(C(=O)O)cn1c23` (stereo not given) [Pazufloxacin], the cell number is 104 with HCC1569 [1] and 110 in the assay on TDF [2]. Besides, the H1.0 immunofluorescence intensity in the assay on TDF [3] is 94.1 (inactive); in the assay with HCC1569 [4] it was 104 (inactive).

Take `Cl.NCCNC(=O)c1ncsc1-c1cccc(F)c1` [Ro 41-1049 hydrochloride]: the cell number in the assay on HCC1569 [1] is 97.5; in the assay with TDF [2], 90.9. Besides, the figures for the H1.0 immunofluorescence intensity with TDF [3] and in the assay on HCC1569 [4] were 97.4 (inactive) and 104 (inactive), respectively.

On to `O=c1[nH]c2ccccc2c2ccccc12` [6(5H)-Phenanthridinone], for which the cell number in the assay on HCC1569 [1] was 100; with TDF [2] it was 109. Moreover, the H1.0 immunofluorescence intensity in the assay with TDF [3] was 93.8 (inactive); in the assay with HCC1569 [4] it was 104 (inactive).

With `COc1cc2ncnc(Nc3ccc(Cl)cc3F)c2cc1OC.Cl`, the cell number with HCC1569 [1] was 83.3; in the assay on TDF [2], 102. Further, the H1.0 immunofluorescence intensity in the assay with TDF [3] was 95.7 (inactive); in the assay on HCC1569 [4], 141 (active).

With `CN1CCc2ccccc2Cc2[nH]c3ccccc3c2CC1`, the cell number with HCC1569 [1] came to 104; in the assay with TDF [2], 108. Besides, the H1.0 immunofluorescence intensity was 92.4 (inactive) in the assay on TDF [3] and 100 (inactive) in the assay on HCC1569 [4].
